Most compounds without a hit are left out; they make up all but 3.4% or so of the library.
MEKK2mut PB1 HTS – signal of MEK5 binding to mutant human MEKK2 PB1 domain | bead flow cytometry, Alexa488-MEK5 binding to MEKK2 mutant | percent response, % at 10 µM | 290,000 compounds, 0.35% hits | AID 1530; in the data active = percent response above about 24%, passing the limit was not always enough
NTR1 ag – NTR1 (human) agonism | NTR1-U2OS beta-arrestin-GFP spot imaging, agonist mode | AID 493036 | 330,000 compounds, 0.17% hits | activation, % at 20 µM | P30989;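 active = activation at or above 40% of the spot to cytoplasm intensity ratio, with at least 20 cells analyzed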;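 note: 0% = DMSO without peptide and 100% = 100 nM NTR1 peptide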
Target sequence (P30989 whole entry, looked up): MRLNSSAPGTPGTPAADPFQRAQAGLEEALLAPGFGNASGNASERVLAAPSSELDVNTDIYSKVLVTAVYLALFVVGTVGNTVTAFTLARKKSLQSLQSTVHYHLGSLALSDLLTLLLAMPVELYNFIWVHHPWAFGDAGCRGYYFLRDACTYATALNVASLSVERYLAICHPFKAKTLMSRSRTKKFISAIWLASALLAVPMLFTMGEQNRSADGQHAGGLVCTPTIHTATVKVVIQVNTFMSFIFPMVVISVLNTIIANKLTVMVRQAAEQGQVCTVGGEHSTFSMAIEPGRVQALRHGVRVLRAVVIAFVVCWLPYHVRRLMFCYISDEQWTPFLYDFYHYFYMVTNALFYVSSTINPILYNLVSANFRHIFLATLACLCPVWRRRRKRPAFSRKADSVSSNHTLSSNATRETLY
MEKK2wt PB1 HTS – raises or lowers MEK5 binding to wildtype human MEKK2 PB1 domain; Q9Y2U5; bead flow cytometry, Alexa488-MEK5 binding to MEKK2 WT; actives lie on both sides; binding response (% of control), % at 10 µM; 290,000 compounds, 1.1% hits; AID 1531; in the data active = binding response below about 67% or above about 130%
MEKK3 PB1 HTS – modulators (inhibitors or enhancers) of MEK5 binding to human MEKK3 PB1 domain. bead-based flow cytometry, Alexa488-MEK5 binding to MEKK3; actives lie on both sides; 0 = blocked by unlabeled MEK5, 100 = vehicle. 290,000 compounds, 1.4% hits. binding response (% of control), % at 10 µM. AID 1529;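 active = binding response more than 3 SD above or below the average of its plate-row segment, actives on both sides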;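 note: Alexa488 bead fluorescence after subtracting the streptavidin-only scavenger bead signal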
ANO1 block – mouse TMEM16A channel inhibition, primary screen | HEK293 TMEM16A/YFP iodide influx fluorescence, ionomycin | normalized B-score (activity score, 25-100; higher = stronger inhibition) at 10 µM | 310,000 compounds, 1.2% hits;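 active = ratio plate-corrected score three or more library SD toward inhibition, starting fluorescence score within five deviations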;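 note: score derived from kinetic fluorescence span divided by baseline fluorescence per well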
ANO1 activ – mouse TMEM16A channel activation, primary screen | Q8BHY3 | HEK293 TMEM16A/YFP-H148Q/I152L, iodide quench fluorescence; hits give low values | B-score at 10 µM | 340,000 compounds, 0.3% hits | AID 623877;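 active = fluorescence-ratio B-score plate-corrected deviation score at least 3 library SD below zero, with starting fluorescence score within 5 deviations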;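 note: channel opened by trigger with iodide after compound preincubation; score built on the fluorescence ratio of max minus min over baseline; more negative score means more quench and so TMEM16A activation or potentiation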
Numbers without * were called inactive; i = inactive; · = no result shown; [ ] = remark or other dose.

SMILES | MEKK2mut PB1 HTS | NTR1 ag | MEKK2wt PB1 HTS | MEKK3 PB1 HTS | ANO1 block | ANO1 activ
COc1ccc(N(C(=O)c2cccc([N+](=O)[O-])c2)S(=O)(=O)c2ccc3c(c2)n(C)c(=O)n3C)cc1 | -3 | 8 | 98 | 97 | 100* | i
Oc1c(Br)cc(Br)cc1C=Nc1cccnc1 | -2 | 2 | 90 | 97 | i | i
O=C1CCCC2=C1C(c1ccsc1)CC(=O)N2c1ccccc1 (centres undefined) | -2 | 0 | 97 | 97 | i | i
CC(C)CC1(C)NC(=O)N(CC(=O)N2C(C)CCCC2C)C1=O (centres undefined) | · | 0 | · | · | · | i
CCc1ccc(NC(=O)C2CC(=O)N=C(N)S2)cc1 (centres undefined) | -1 | 1 | 97 | 99 | i | ·
Cc1cc(C(=O)OCC(=O)Nc2nc(-c3ccccc3)cs2)c(C)o1 | 0 | 2 | 99 | 102 | i | i
CC1=C/C(=N\OS(=O)(=O)c2ccccc2)C(C(C)C)=CC1=O | -2 | · | 92 | 95 | i | -5*
Clc1ccc(-c2nc(N3CCCCC3)nc3ccccc23)cc1 | -2 | 1 | 90 | 111 | i | i
COc1cc([N+](=O)[O-])ccc1N/C=C/C(=O)c1cccs1 | 3 | 3 | 92 | 102 | i | i
O=C(NCc1ccc(F)cc1)C(C(=O)NCc1ccc(F)cc1)c1ncc(C(F)(F)F)cc1Cl | -5 | -1 | 96 | 100 | i | -7.3*
Cc1c(NC(=O)c2cccc(NC(=O)Cc3ccccc3F)c2)c(=O)n(-c2ccccc2)n1C | · | -1 | · | · | · | i
COc1ccc(CCN(C)C(=O)COC(=O)/C=C/c2ccc(C)o2)cc1OC | · | 1 | · | · | · | i
COc1ccc(NC(=O)NS(=O)(=O)c2ccc(C)cc2)cn1 | -4 | · | 95 | 95 | i | -7.5*
CCCNC(=O)c1onc(CSc2ccc(Cl)cc2)c1C(=O)NCCOC | 0 | 0 | 102 | 101 | i | i
Oc1c(C=Nc2ccccc2Cl)[nH]c2ccccc12 | 0 | 3 | 98 | 96 | i | -8.7*
COCCNC(=O)c1ccc(CS(=O)(=O)c2ccccc2OC)o1 | 2 | 4 | 106 | 107 | i | i
COc1ccc2[nH]c3c(=O)n(/N=C/[C@H]4C(C)C=C(C)CC4C)c(=O)[nH]c3c2c1 (some centres undefined) | -2 | 3 | 99 | 99 | i | -16*
COc1ccc(S(=O)(=O)N(C)C[C@H]2Oc3ccc(NC(=O)Nc4ccc5c(c4)OCO5)cc3C(=O)N([C@H](C)CO)C[C@@H]2C)cc1 | · | -1 | · | · | · | i
O=C(NC1CCCCC1)c1ccc(S(=O)(=O)c2ccccc2Cl)c([N+](=O)[O-])c1 | -2 | 5 | 102 | 93 | i | ·
O=C1c2ccccc2C(=O)N1CCCCN(C(=O)c1cc2ccccc2oc1=O)c1ccc(F)cc1F | 5 | 4 | 107 | 110 | i | i
COc1ccc(F)cc1CSc1nnnn1-c1ccc(O)cc1 | -3 | 0 | 95 | 98 | 25* | i
Cn1ncc(Br)c1C(=O)NC1C2CC3CC(C2)CC1C3 (centres undefined) | -3 | -1 | 95 | 94 | i | i
O=C(Nc1ccc2oc(-c3cccnc3)nc2c1)c1ccco1 | -5 | -1 | 95 | 87 | i | i
Cc1cc(NS(=O)(=O)c2ccc(Nc3nc(-c4sc(C)nc4C)cs3)cc2)no1 | -22 | · | -2.0*[inhibitor] | -1.0*[inhibitor] | · | ·
CCn1nc(C)c(CNC(=O)CC2C(=O)NCCN2CC(C)(C)C)c1C (centres undefined) | -6 | -1 | 92 | 99 | i | i
SMILES | MEKK2mut PB1 HTS | NTR1 ag | MEKK2wt PB1 HTS | MEKK3 PB1 HTS | ANO1 block | ANO1 activ
Cc1ccc(S(=O)(=O)N(C)c2ccc(OCC(=O)Nc3cccc(-n4cnnn4)c3C)cc2)cc1 | -21 | 0 | 71 | 65 | i | i
CCOC(=O)c1sc(NC(=O)CSc2nc(-c3ccco3)cc(C(F)(F)F)n2)c(C(=O)OCC)c1C | · | · | · | · | · | -7.7*
CN(C)S(=O)(=O)N1CCCC(C(=O)c2ccc(-c3ccccc3)c(F)c2)C1 (centres undefined) | -8 | 12 | 94 | 92 | 100* | i
C/C(CC(=O)Nc1cccc(C(F)(F)F)c1)=N\NC(=O)c1cnccn1 | 1 | -1 | 97 | 101 | i | i
COc1cccc(-n2c(C)c(C(C)=O)c(C(C)=O)c2C)c1 | 3 | -1 | 104 | 100 | i | -13*
CCOc1ccc(S(=O)(=O)Nc2ccc(F)cc2)c(C)c1C | -7 | 3 | 94 | 98 | 25* | i
CCOC(=O)C1=NN(C(=O)c2ccc(C)cc2)C(O)(c2ccc(Cl)cc2)C1 (centres undefined) | 0 | 1 | 99 | 100 | 100* | i
COc1ccccc1-c1ccc(Nc2cccc(C(F)(F)F)c2)nn1 | 2 | 2 | 101 | 98 | i | i
CC(C)n1c(SCC(=O)Nc2nncs2)nnc1-c1ccco1 | 6 | 0 | 103 | 100 | i | ·
CCOC(=O)C1=C(COC(=O)COc2ccc(C(C)=O)cc2)NC(=O)NC1C (centres undefined) | · | 1 | · | · | i | i
CC1CN(c2nc3ccccc3nc2C(C#N)C(=O)OC2CCCCC2)CC(C)O1 (centres undefined) | -5 | 0 | 82 | 91 | i | i
CCC1CCCCN1CCCNC(=O)CS(=O)(=O)Cc1nc(-c2cccc(OC)c2)oc1C (centres undefined) | 17 | 0 | 140* | 109 | i | i
OC(COc1ccc(Br)cc1)CN1CCC(Cc2ccccc2)CC1 (centres undefined) | 17 | 0 | 135* | 103 | i | i
CCCCNC(=S)N1CCC(Cc2ccccc2)CC1 | -4 | 1 | 96 | 99 | i | i
CC1CCCC(NS(=O)(=O)c2ccc3c(c2)OCCO3)C1C (centres undefined) | 4 | 2 | 106 | 106 | i | i
C=C1C(=O)c2sccc2C(c2ccc(OC)c(OC)c2)C1COC(C)=O (centres undefined) | · | · | · | · | · | -4.8*
O=C(NC1CCCCC1)C(c1ccco1)N(C(=O)C(F)(F)F)C1CC1 (centres undefined) | 5 | 1 | 106 | 113 | i | -5.9*
COC(OC)C1(CCc2ccccc2)NC(=O)NC1=O (centres undefined) | · | · | · | · | · | i
